Source: PubChem BioAssay AID686978 (National Center for Advancing Translational Sciences (NCATS), 2013)
Out of some 420,000 compounds screened, about 64,000 (15%) were called active. Inconclusive results (about 27%) are left out. Calls follow the shape of the dose curve; as a rule, active = well fitted inhibition curve with a large enough effect; inconclusive = small, poorly fitted or top-dose-only effect; inactive = flat fitted curve, though single readings scatter. Only a sample is shown. Where a call stands in place of a potency, no number is given.

test: qHTS for Inhibitors of human tyrosyl-DNA phosphodiesterase 1 (TDP1): qHTS in cells in absence of CPT; conditions: DT40 Tdp1-/- hTDP1 cells, no CPT, ATP luminescence, 48 h; activity change, negative = growth inhibition: at 46.2 µM (top of the series); also: nearly all actives have a fitted effect of over 55% in size
Outline: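 Growth of hTDP1-complemented DT40 Tdp1-knockout cells is measured by ATP luminescence after at least 48 hr compound exposure at 37 °C, with DMSO substituting for the 20 nM CPT used in the parallel screen.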
Potency is read from the fitted curve at half-maximal effect.

SMILES	Potency
Cc1cc2nc(-c3ccc(Cl)cc3)c(Cc3cccc(F)c3)n2c(C)c1Br	23.1 µM (active)
CCc1c(O)nc(SCC(=O)Nc2ccccc2)n(C(C)CC)c1=O (stereo unspecified)	inactive
O=C(Oc1ccc(Br)cc1C(=S)N1CCOCC1)c1cccc([N+](=O)[O-])c1	inactive
CCOC(=O)C1=CCC2C(=O)N(Cc3ccccc3)C(=O)C12 (stereo unspecified)	inactive
O=C(NCC(=O)N(CC1CCCO1)C(C(=O)NC1CCCCC1)c1ccccc1)c1ccco1 (stereo unspecified)	inactive
CCc1ccc(S(=O)(=O)c2nnn3c2nc(NCc2ccccc2OC)c2cc(Cl)ccc23)cc1	inactive
CC1=NNC(=O)C1CC(=O)N/N=C/c1ccncc1 (stereo unspecified)	inactive
Cc1ccc(C(=O)NCC(=O)OCc2nnc(-c3ccccc3)o2)cc1	inactive
Cc1noc(C)c1S(=O)(=O)N(C)C[C@H]1Oc2ccc(NC(=O)C3CCCCC3)cc2C(=O)N([C@H](C)CO)C[C@@H]1C	inactive
O=C(CNS(=O)(=O)c1ccccc1)N1CCN(C(=O)c2ccco2)CC1	inactive
O=C(COc1ccc(Cl)cc1)Nc1ccc(-c2nc3cc(Cl)ccc3o2)c(O)c1	inactive
O=C(Cn1ncc2c3ccccc3n(Cc3ccccc3)c2c1=O)NCc1ccccn1	inactive
COc1cc(NC(=O)CN2CCN(S(=O)(=O)c3ccc(Br)cc3)CC2)cc(OC)c1	inactive
Cc1cc(/C=C2/NC(=O)NC2=O)c(C)n1-c1cccnc1	inactive
COc1ccc(OC)c(Nc2nc3ccccc3n3cnnc23)c1	inactive
CC1CCCC(NC(=O)CSc2nccn2C)C1C (stereo unspecified)	inactive
CC1(C)CC(=O)NC=C(c2ccccc2)C1	inactive
COc1ccc(CCn2nnnc2C(c2ccccc2)N2CCN(C)CC2)cc1OC (stereo unspecified)	inactive
COc1ccc(OC)c2c(N)c(C#N)c(C(F)(F)C(F)(F)F)nc12	inactive
COCCc1nn2c(=O)cc(COC(=O)c3cc(OC)c(OC)c(OC)c3)nc2s1	inactive
COc1cc2c(cc1/C=C1/NC(=O)N(c3ccccc3)C1=O)OCO2	inactive
COC(=O)CCc1sc(Nc2ccc(Br)cc2)nc1-c1ccc(OC)cc1	13 µM (active)
N=C1C(=O)OCC1c1ccccc1NC(=O)CN1CCCCC1 (stereo unspecified)	inactive
O=C(O)C1=NN(c2c(F)c(F)cc(F)c2F)C(=O)CC1	inactive
CC(=O)CCC(=O)c1ccc2ccccc2c1	inactive
CC1(C(=O)NS(=O)(=O)c2cccs2)CCN1C(=O)Cc1ccc(-c2ccccc2)cc1 (stereo unspecified)	inactive

SMILES	Potency
Cc1csc(NC(=S)Nc2cccc(Cl)c2)n1	4.61 µM (active)
O=C(c1cccs1)N(Cc1cc2ccccc2[nH]c1=O)CC1CCCO1 (stereo unspecified)	inactive
CCN(C(=O)Cc1c(C(=O)O)n(CC)c2ccccc12)c1ccccc1C	inactive
CCc1cccc(NC(=O)COC(=O)C2CCN(c3ccc(C(F)(F)F)cn3)CC2)c1	8.2 µM (active)
O=C(NCc1cccc(C(F)(F)F)c1)c1cccc(S(=O)(=O)N2CCN(Cc3ccccc3)CC2)c1	18.4 µM (active)
CNC(=O)c1csc(-c2ccccc2)n1	inactive
CCc1ccccc1NC(=O)c1cc(-c2ccc3c(c2)OCO3)on1	inactive
COc1ccc(NC(=O)CCN2C(=O)/C(=C/c3ccc4c(c3)OCO4)SC2=S)cc1	inactive
Cc1ccc(CNC(=O)C2CCN(S(=O)(=O)c3ccc4nc5c(c(C(=O)O)c4c3)CC(C)CC5)CC2)cc1 (stereo unspecified)	inactive
Cc1cccc(-c2cc(=O)c3cc(C)ccc3o2)c1	inactive
CCOc1ccc(S(=O)(=O)Nc2ccc(S(=O)(=O)Nc3cc(OC)ccc3OC)cc2)cc1	inactive
CC(=O)c1ccc(Cc2ncc(C(F)(F)F)cc2Cl)s1	inactive
COC(=O)c1ccccc1NC(=O)c1cc(-c2ccccc2O)no1	inactive
O=S(=O)(NCc1ccccc1Cl)c1cnc[nH]1	inactive
COc1ccccc1CNS(=O)(=O)c1c(C)[nH]c(C)c1C(=O)N1CCCCC1	inactive
CC1CCC(NC(=O)CN(C)S(=O)(=O)c2ccc3c(c2)c(=O)n(C)c(=O)n3C)CC1 (stereo unspecified)	inactive
CCN1/C(=C\c2ccc3ccccc3[n+]2CC)Sc2cc(C)ccc21	0.184 µM (active)
CCCSc1nc2c(c(=O)n(C)c(=O)n2C)n1Cc1ccc(C)cc1	16.4 µM (active)
Nc1ccccc1/C=N\N=C/c1ccccc1N	inactive
Cc1cc(C)nc(-n2nc(C)cc2NC(=O)c2ccc(F)cc2F)n1	6.51 µM (active)
CC1(C)C=Cc2c(ccc(C(=O)/C=C/c3ccccc3)c2O)O1	8.91 µM (active)
Cn1ncc(Br)c1C(=O)NC1CCCC1	inactive
Cn1c(=O)c2c(nc(Oc3ccc(C#N)cc3)n2Cc2ccc(Cl)cc2Cl)n(C)c1=O	inactive
Cc1cc(Oc2ccccc2)nc(N2CCOCC2)n1	inactive
C/C(=N\NC(=O)COc1ccc(C)cc1[N+](=O)[O-])c1ccc2c(c1)OCCO2	inactive
COC(=O)C1C(=O)NCC1c1ccc(OC)cc1 (stereo unspecified)	inactive

SMILES	Potency
C[C@H](O)[C@@H]1C(=O)N2CCc3ccc(N4CCOCC4)cc3[C@@H]2C[C@@H]1N(C)C(=O)C(C)(C)C	inactive
CCOc1ccc(C2C(C(=O)NC)=C(C)Nc3nc4ccccc4n32)cc1OC (stereo unspecified)	inactive
O=C(c1cc(-c2ccc(O)cc2)on1)N1CCOCC1	inactive
Cc1ccc(C)c(NC(=O)C2Cc3ccccc3CN2C(=O)OCc2ccccc2)c1 (stereo unspecified)	20.6 µM (active)
CCOc1ccc(CN2CCN(Cc3c[nH]c4ccccc34)CC2)cc1	5.8 µM (active)
O=C(O)C(=Cc1ccccc1[N+](=O)[O-])c1ccccc1	inactive
CC(=O)Nc1c(-c2ccc(C)cc2)nc2ccc(Cl)cn12	inactive
CCN(CC(=O)Nc1ccc(S(=O)(=O)N2CCCC2)cc1)CC(=O)Nc1cccc(OC)c1	inactive
COc1ccc(CNC(=O)[C@H](Cc2c[nH]c3ccccc23)NC(C)=O)cc1OC	inactive
O=C(COC(=O)c1cccc(Cl)c1Cl)NC1CCCCCC1	inactive
O=S(=O)(NCCc1nnc2ccc(SCc3ccc(Cl)cc3Cl)nn12)c1ccccc1	14.6 µM (active)
CCc1ccc(N2CC(C(=O)NC3=NCCS3)CC2=O)cc1 (stereo unspecified)	inactive
O=C(NCc1cccnc1)C(=O)Nc1nc(-c2ccccc2)cs1	inactive
Cc1nc2nc3c(cn2n1)C(=O)CC(c1ccccc1)C3 (stereo unspecified)	inactive
Cc1ccc(SCC(=O)NC(=O)NCc2ccco2)c(C)c1	inactive
CC[C@@H](C)[C@H](NC(=O)CCc1c(C)c2cc3c4c(oc3c(C)c2oc1=O)CCCC4)C(=O)O	inactive
CSCCC(NC(=O)COc1ccccc1)C(=O)OCCOc1ccc(Br)cc1 (stereo unspecified)	inactive
COc1ccc2c(c1)CCCO[C@]21O[C@H](CCO)C[C@H](O)[C@H]1O	inactive
COc1ccc(C(=O)NCCNc2ccc([N+](=O)[O-])cn2)cc1	inactive
C=C(C)C(=O)O[C@H]1C/C(C)=C\C(=O)/C=C(\C)[C@H](O)[C@@H]2OC(=O)C(=C)[C@@H]21	1.16 µM (active)
COc1ccccc1C(=O)NC(=S)Nc1ccc(N2CCOCC2)cc1	0.206 µM (active)
CC1CN(Cc2nc3c(c(=O)n(C)c(=O)n3C)n2Cc2cccc(Cl)c2)CC(C)O1 (stereo unspecified)	inactive
Cc1ccc(CNC(=O)CCNC(=O)Cn2ccc3ccccc3c2=O)cc1	inactive
NC(=O)C1CCN(C(=O)c2cc(S(=O)(=O)N3CCN(c4ccccc4)CC3)ccc2Cl)CC1	6.51 µM (active)
CC(C)c1nc(CNC(=O)CC2C(=O)NCCN2Cc2cccc(F)c2F)cs1 (stereo unspecified)	inactive
CCc1c(C)nc(SCC(=O)NC2CCCC2)[nH]c1=O	inactive

SMILES	Potency
COc1ccc(CNC(=O)c2cc(=O)c3c(C)cc(C)cc3o2)cc1	inactive
Cc1ccccc1-c1nc(NC(C)C)nc2cc(-c3ccccc3)sc12	20.6 µM (active)
CC(C)(C)c1ccc(C(=O)N2CCC(C(=O)N3CCCCC3)CC2)cc1	inactive
CCOc1ccc(C(CC(=O)O)NC(=O)C23CC4CC(CC(C4)C2)C3)cc1OC (stereo unspecified)	inactive
O=C(O)c1ccc2c(c1)C(=O)N(c1ccc(/C=C/C(=O)c3ccccc3)cc1)C2=O	inactive
CS(=O)(=O)c1ccc2nc(NC(=O)CN3CCCCCC3)sc2c1	inactive
CCNC(=O)CN(c1ccc(C)cc1)S(=O)(=O)c1ccc(SC)cc1	inactive
COC(=O)CC1Oc2ccccc2-n2cc(-c3ccccc3)nc21 (stereo unspecified)	20.6 µM (active)
COC(=O)c1ccc(NC(=O)CSc2nnc(CNc3ccc(OC)cc3)n2C)cc1	inactive
O=C(COC(=O)CCc1c[nH]c(=O)[nH]1)Nc1ccccc1Cl	inactive
C/C(=N\c1nc2ccccc2n1C)c1cc(Cl)ccc1O	inactive
CCCCn1c(SCC(=O)N2CCCC2=O)nc2cc(S(N)(=O)=O)ccc21	inactive
CCc1ccc(OCC(=O)OC(C)C(=O)NC2CC2)cc1 (stereo unspecified)	inactive
CC(C)(C)C(=O)OCc1nc(-c2ccc(O)c(O)c2)cs1	20.6 µM (active)
FC(F)(F)c1cccc(-c2cn[nH]c2C2CCCN(Cc3cccn3-c3ccccn3)C2)c1 (stereo unspecified)	inactive
Cc1nn(C(C)C(=O)NCCc2ccccc2)c(=O)c2c1sc1ccccc12 (stereo unspecified)	16.4 µM (active)
CN(C)C=NC(=O)c1cccn1-c1ncc(C(F)(F)F)cc1Cl	inactive
CC(=O)c1ccc(N2CCN(C(=O)C3CCN(S(=O)(=O)c4ccc5c(c4)CC(C)N5C(=O)C4CC4)CC3)CC2)cc1 (stereo unspecified)	4.11 µM (active)
CC1(C(=O)NS(=O)(=O)c2ccccc2)CCN1C(=O)Cc1ccc(-c2ccccc2)cc1 (stereo unspecified)	inactive
CCc1c(C)c2ccc(OC3CCCCC3=O)cc2oc1=O (stereo unspecified)	inactive
CN1C[C@@H](CO)O[C@@H](n2cnc3c(N4CCN(CCO)CC4)ncnc32)C1	inactive
C/C(CC(=O)Nc1ccc(Cl)cc1)=N\NC(=O)C(=O)NCCO	inactive
O=C(CN1CCCCCC1)Nc1c(Cl)cc(Cl)cc1Cl	inactive
